PubChem BioAssay (NCI)
The panel holds about 79,000 compounds, 15% with a hit somewhere; the sample as a whole holds those more often. Activity calls are given as the source filed them. Rule as the data show it: active = growth inhibition above about 70%; inactive = the rest.

Columns and labels:
[1] = NCI Yeast Anticancer Drug Screen. Data for the rad52 strain (AID 147);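 also: 0% = growth of vehicle-treated control cultures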; details: S. cerevisiae rad52 mutant growth inhibition, active compounds read high
In short: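 Genetically altered yeast (DNA damage repair defect) treated with compound; inhibition calculated relative to vehicle.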

[2] = NCI Yeast Anticancer Drug Screen. Data for the wt1 strain (AID 149);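 also: 0% = growth of vehicle-treated wt1 cultures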; details: S. cerevisiae wt1 strain (SPY 50644) growth inhibition, active compounds read high
In short: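 Using yeast strain wt1, compound-induced growth inhibition was determined against vehicle-treated cultures.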

[3] = NCI Yeast Anticancer Drug Screen. Data for the rad50EPP+ strain (AID 151);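 also: 0% = growth of vehicle-treated control cultures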; details: S. cerevisiae rad50 mutant strain, active compounds read high
In short: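 Strain rad50EPP+; compound exposure; % growth inhibition vs vehicle.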

[4] = NCI Yeast Anticancer Drug Screen. Data for the rad50 strain (AID 155);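 also: 0% = growth of vehicle-only cultures of the same strain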; details: S. cerevisiae rad50 strain growth inhibition, active compounds read high
In short: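 Relative growth inhibition (compound vs vehicle) was measured in yeast with a defined repair-gene alteration.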

[5] = NCI Yeast Anticancer Drug Screen. Data for the mec2-1 strain (AID 157); details: S. cerevisiae mec2-1 strain, active compounds read high
In short: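 Cells of the genetically defined mec2-1 yeast strain are incubated with test compound. Inhibition of growth is calculated against vehicle-treated controls.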

[6] = NCI Yeast Anticancer Drug Screen. Data for the rad14 strain (AID 159);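 also: 0% = growth of vehicle-treated control cultures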; details: S. cerevisiae rad14 strain growth inhibition, active compounds read high
In short: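 Screen for anticancer potential: a yeast strain altered in DNA damage repair is grown with compound, and reduced growth is quantified against vehicle controls.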

[7] = NCI Yeast Anticancer Drug Screen. Data for the sgs1 mgt1 strain (AID 161);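 also: 0% = growth of cultures given vehicle only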; details: S. cerevisiae sgs1 mgt1 strain, active compounds read high
In short: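 Mutant yeast exposed to compound; growth scored against vehicle-only wells.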

[8] = NCI Yeast Anticancer Drug Screen. Data for the CLN2oe strain (AID 163);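 also: 0% = growth of vehicle-only control cultures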; details: S. cerevisiae CLN2oe strain, active compounds read high
In short: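 Strain altered in cell-cycle control, incubated with compound; growth compared to solvent-treated controls.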

[9] = NCI Yeast Anticancer Drug Screen. Data for the cln2 rad14 strain (AID 165);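 also: 0% = growth equal to vehicle treated cultures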; details: S. cerevisiae cln2 rad14 strain, active compounds read high
In short: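 The screen exposed genetically defined yeast (cln2 rad14) to test compounds and scored growth inhibition relative to vehicle-treated controls.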

[10] = NCI Yeast Anticancer Drug Screen. Data for the bub3 strain (AID 167); details: S. cerevisiae bub3 mutant strain, active compounds read high
In short: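 Screening used yeast with an engineered genetic alteration affecting cell cycle control. Compound-exposed cultures were compared with vehicle cultures, and reduced growth was taken as inhibition.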

[11] = NCI Yeast Anticancer Drug Screen. Data for the wt2 strain (AID 169);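 also: 0% = growth of vehicle-treated yeast cultures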; details: S. cerevisiae wt2 strain growth inhibition, active compounds read high
In short: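 Steps: yeast strain treated with compound; growth recorded; inhibition calculated relative to cultures given vehicle alone.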

[12] = NCI Yeast Anticancer Drug Screen. Data for the mlh1 strain (AID 171);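 also: 0% = growth of vehicle-treated control cultures of the same strain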; details: S. cerevisiae mlh1 strain growth inhibition, active compounds read high
In short: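 Yeast screen: mutant strain plus compound, growth scored against vehicle control wells.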

[13] = NCI Yeast Anticancer Drug Screen. Data for the sgs1 strain (AID 173);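 also: 0% = growth of vehicle-only control cultures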; details: S. cerevisiae sgs1 mutant, active compounds read high
In short: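 Inhibition of yeast growth served as the measure. The mutant strain was treated with each compound, and growth was normalised to cultures receiving vehicle alone.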

[14] = NCI Yeast Anticancer Drug Screen. Data for the mlh1 rad18 strain (AID 175); details: S. cerevisiae mlh1 rad18 strain growth inhibition, active compounds read high
In short: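 Compound-treated yeast growth, normalised to vehicle controls. Strain bears defined DNA repair mutations.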

[15] = NCI Yeast Anticancer Drug Screen. Data for the rad18 strain (AID 177); details: S. cerevisiae rad18 mutant growth inhibition, active compounds read high
In short: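 Inhibition values reflect reduced yeast growth compared with vehicle-treated controls, using a strain engineered with a DNA damage repair defect.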

[16] = at 5.0 µM (retest, dose inferred, filed as 0.5)
[17] = at 50.0 µM (retest, dose inferred, filed as 5.0)

Measured: growth inhibition

Cc1ccc(SSc2ccc(C)cc2[N+](=O)[O-])c([N+](=O)[O-])c1
inactive: [1]; at 1.2 µM 5% | [1]; at 3.7 µM 19% | [1]; at 11.0 µM 38% | [2]; at 1.2 µM -2% | [2]; at 3.7 µM 4% | [2]; at 11.0 µM 16% | [2]; at 33.0 µM 50% | [3]; at 1.2 µM 7% | [3]; at 3.7 µM 16% | [3]; at 11.0 µM 48% | [4]; at 1.2 µM 8% | [4]; at 3.7 µM 15% | [4]; [16] 54% | [4]; at 11.0 µM 33% | [4]; at 33.0 µM 68% | [4]; at 50.0 µM 69.5% | [5]; at 1.2 µM -5% | [5]; at 3.7 µM 2% | [5]; [16] 57% | [5]; at 11.0 µM 26% | [5]; at 33.0 µM 66% | [6]; at 1.2 µM -6% | [6]; at 3.7 µM -10% | [6]; at 11.0 µM 10% | [7]; [16] -8% | [8]; at 1.2 µM -11% | [8]; at 3.7 µM 0% | [8]; at 11.0 µM -9% | [8]; at 33.0 µM -5% | [9]; [16] 37% | [10]; at 1.2 µM -3% | [10]; at 3.7 µM -3% | [10]; [16] 26% | [10]; at 11.0 µM 2% | [11]; at 1.2 µM -15% | [11]; at 3.7 µM -6% | [11]; at 11.0 µM 21% | [12]; at 1.2 µM -14% | [12]; at 3.7 µM -8% | [12]; at 11.0 µM -1% | [12]; at 33.0 µM 66% | [13]; at 1.2 µM 0% | [13]; at 3.7 µM 14% | [13]; at 11.0 µM 46% | [14]; [16] 35% | [14]; at 50.0 µM 44.7% | [15]; at 1.2 µM -18% | [15]; at 3.7 µM -14% | [15]; at 11.0 µM 19% | [15]; at 33.0 µM 53%
active: [1]; at 33.0 µM 77% | [1]; at 100.0 µM 86% | [2]; at 100.0 µM 83% | [3]; at 33.0 µM 90% | [3]; at 100.0 µM 87% | [4]; [17] 90% | [4]; at 100.0 µM 86% | [5]; [17] 94% | [5]; at 50.0 µM 78.7% | [5]; at 100.0 µM 86% | [6]; at 33.0 µM 74% | [6]; at 100.0 µM 85% | [7]; [17] 95% | [8]; at 100.0 µM 72% | [9]; [17] 86% | [10]; at 33.0 µM 84% | [10]; [17] 94% | [10]; at 100.0 µM 87% | [11]; at 33.0 µM 82% | [11]; at 100.0 µM 85% | [12]; at 100.0 µM 87% | [13]; at 33.0 µM 91% | [13]; at 100.0 µM 86% | [14]; [17] 80% | [15]; at 100.0 µM 83%
